From PubChem BioAssay AID602371 (National Center for Advancing Translational Sciences (NCATS), 2012)
Records with an inconclusive call do not appear. Calls of active or inactive are those of the source. The call rests on the fitted dose curve; in most records, active means well fitted inhibition curve with a large enough effect; inconclusive means small, poorly fitted or top-dose-only effect; inactive means flat fitted curve, though single readings scatter.

Assay: qHTS Assay for Inhibitors of Bacillus subtilis Sfp phosphopantetheinyl transferase (PPTase): SAR in B subtilis 168
Settings: Bacillus subtilis 168 growth inhibition
From the text: The covalent attachment of a phosphopantetheinyl (4'-PP) arm to a variety of synthases and other proteins is a key posttranslational protein modification. The 4'-PP is installed on the proteins post-translationally from coenzyme A (CoA) on a conserved serine residue by action of phosphopantetheinyl transferase (PPTase) enzymes. Phosphopantetheinylation is essential for synthase activity, and removal of the PPTase gene precludes natural product synthesis in microorganisms, or in the case of fatty acid biosynthesis, renders the organism unviable. PPTase enzymes belong to a distinct structural superfamily. Within bacteria, these enzymes are grouped into two classes based upon primary structure, the AcpS-Type and Sfp-Type PPTases.
Sfp-type PPTases, corresponding to an activator of surfactin production in Bacillus subtilis, are responsible for modifying type I polyketide and nonribosomal peptide synthases of prokaryotes. Sfp-type PPTases are responsible for the activation of a variety of pathogen-associated virulence factors. Among these compounds are toxins such as mycolactone from Mycobacterium ulcerans, siderophores such as vibriobactin from Vibrio cholerae or mycobactin from Mycobacterium tuberculosis, as well as the mycolic acids which form the waxy cell wall of Mycobacteria. The biosyntheses of these natural products are considered attractive targets for drug design.
In search of small molecule Sfp-PPTase inhibitors, a fluorescence quenching assay was developed for detection of Bacillus subtilis Sfp-PPTase enzymatic activity in a miniaturized high-throughput format. The consensus ybbr acceptor peptide […] was N-terminally labeled with Black Hole Quencher-2 (BHQ-2) and used in combination with rhodamine-labeled coenzyme A as a co-substrate.
Phosphopantetheinyl transfer is a process essential to cellular viability and maintenance. Cell-permeable and stable compounds acting as PPTase inhibitors are anticipated to be antimicrobial agents in organisms with complimenting genotypes. […] This experiment evaluated a series of test compounds for antimicrobial activity with B. subtilis 168 (genotype: acpS+ and sfp-), a strain that contains a frameshift mutation in the sfp locus and thus requires a functional AcpS gene product for viability. [Mootz HD, 2001] This strain is expected to be sensitized to cell-permeable AcpS inhibitors, and insensitive to Sfp inhibitors.
NIH Chemical Genomics Center [NCGC]
NIH Molecular Libraries Probe Centers Network [MLPCN]
Assay Submitter (PI): Michale Burkart, University of California, San Diego
Bacillus subtilis 168 is maintained on lysogeny broth (LB) solidified by the addition of 1.5% w/v agar. Single colonies were used to LB medium (2 mL) and shaken overnight at 30 deg C. In the morning, this culture (100 uL) was used to seed a fresh LB medium (10 mL) and was shaken at 30 degC until the culture OD600 reached 0.5. This culture was diluted 1:100 in fresh LB medium to provide the inoculum below.
Bacterial susceptibility.
LB medium (2 uL) is dispensed into wells of a sterile white 1536-well plate. Test compounds (23 nL) prepared as serial dilutions in DMSO are added to the plate by pintool transfer. Innoculum (2 uL) is added, the plates are covered with a vented Kalypsys assay lid and incubated at 30 deg C. After 5 h, Bac-Titer Glo (4 uL; Promega Corp, Madison, WI) is added to the plates. They are incubated 10 minutes at room temperature and then the luminescence detected in a ViewLux multimodal plate reader.

Potency, active:
Cc1ccnc(NC(=S)N2CCCN(c3cccc(C(F)(F)F)c3)CC2)c1 11.8 µM, Cc1cc(C)nc(NC(=S)N2CC3CN(c4ccc(Cl)cc4C(F)(F)F)CC3C2)c1 (centres undefined) 11.8 µM, Cc1ccnc(NC(=S)N2CCN(c3cc(C(F)(F)F)cc(C(F)(F)F)c3)CC2)c1 14.8 µM, S=C(Nc1cc(Cl)ccn1)N1CCN(c2cccc(Cl)c2Cl)CC1 16.7 µM, FC(F)(F)c1cc(N2CCN(C(=S)Nc3cc(Cl)ccn3)CC2)cc(C(F)(F)F)c1 6.63 µM, Cc1cc(C)nc(NC(=S)N2CCN(c3cc(Br)cc(C(F)(F)F)c3)CC2)c1 16.7 µM, Cc1cc(C)nc(NC(=S)N2CCN(c3ccc(Cl)c(Cl)c3)CC2)c1 37.3 µM, Cc1ccnc(NC(=S)N2CC3CN(c4cccc(C(F)(F)F)c4)CC3C2)c1 (centres undefined) 8.35 µM, Cc1ccnc(NC(=S)N2CCN(c3cccc(N(C)C)c3)CC2)c1 46.9 µM, COc1ccnc(NC(=S)N2CCN(c3ncc(C(F)(F)F)cc3Cl)CC2)c1 18.7 µM, COc1ccnc(NC(=S)N2CCN(c3ccc(Cl)cc3Cl)CC2)c1 16.7 µM, COc1ccnc(NC(=S)N2CCN(c3cccc(Cl)c3Cl)CC2)c1 13.2 µM, FC(F)(F)c1cccc(N2CCN(C(=S)Nc3cc(C(F)(F)F)ccn3)CC2)c1 16.7 µM, CSC(Cc1ccc(Cl)cc1)C(=O)Nc1ccc(Cl)cc1C(=O)O (centres undefined) 23.5 µM, Cc1ccnc(NC(=S)N2CC3CN(c4ncc(C(F)(F)F)cc4Cl)CC3C2)c1 (centres undefined) 16.7 µM, Cc1cc(C)nc(NC(=S)N2CCN(c3ccc([N+](=O)[O-])cc3Cl)CC2)c1 14.8 µM, Cc1ccnc(NC(=S)N2CCN(c3cccc(C(F)(F)F)c3)CC2)c1 14.8 µM, Cc1ccnc(NC(=S)Nc2cccc(C(F)(F)F)c2)c1 18.7 µM, Cc1cc(C)nc(NC(=S)N2CCN(c3ccc(Cl)cc3Cl)CC2)c1 33.2 µM
